Results from PubChem BioAssay.
Activity calls are given as the source filed them.

Tests used:
[1] = A549 cell viability effects, profiling panel, calcein-AM fluorescence, 48 h, basal (AID 1162); settings: higher = more signal
[2] = adipocyte viability effects, profiling panel, cell-based, 3T3-L1 adipocytes, calcein-AM fluorescence, 48 h, basal (AID 1163); settings: 3T3-L1 adipocytes viability, higher = more signal
[3] = HepG2 cell viability effects, profiling panel, calcein-AM fluorescence, 48 h, basal (AID 1164); settings: higher = more signal
[4] = MM1S cell viability effects, profiling panel, calcein-AM fluorescence, 48 h, basal (AID 1165); settings: higher = more signal;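 further: viability of MM1S multiple myeloma cells under basal unstimulated conditions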
[5] = basal RPMI8226 viability, no added stimulus, profiling panel, cell-based, calcein-AM fluorescence, 48 h, PK04 Diversity Set (AID 1166); settings: RPMI8226 myeloma viability, higher = more signal;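 further: cells grown under basal conditions without added stimulus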
[6] = basal HepG2 mitochondrial membrane potential changes, profiling panel, cell-based, JC-1 fluorescence, 24 h, 100 nL compound (AID 1167); settings: higher = more signal
[7] = basal 3T3-L1 adipocyte mitochondrial potential changes, profiling panel, cell-based, JC-1 fluorescence, 3T3-L1 adipocytes, 24 h, 100 nL compound (AID 1168); settings: JC-1 mitochondrial fluorescence, higher = more signal, called active from +8 up or from −8 down
[8] = basal RPMI8226 mitochondrial membrane potential changes, profiling panel, cell-based, JC-1 fluorescence, 24 h, 100 nL compound (AID 1169); settings: RPMI8226 myeloma, JC-1 mitochondrial potential fluorescence, higher = more signal
[9] = basal MM1S mitochondrial membrane potential changes, profiling panel, cell-based, JC-1 fluorescence, 24 h, 100 nL compound (AID 1170); settings: higher = more signal
[10] = A549 lung cancer cell viability effects, profiling panel, resazurin fluorescence, 24 h, PK04 Diversity Set (AID 1171); settings: higher = more signal, called active from +8 up or from −8 down
Further: test concentration not given here.

Row | Compound | z-score [1] | z-score [2] | z-score [3] | z-score [4] | z-score [5] | z-score [6] | z-score [7] | z-score [8] | z-score [9] | z-score [10]
1 | COc1cc2c(cc1OC)CN(C(=O)[C@H]1[C@@H]3C(=O)O[C@@H](c4ccccc4)[C@@H](c4ccccc4)N3[C@@H](c3ccc(O)cc3)[C@]13C(=O)Nc1ccc(C#CCNC(N)=O)cc13)CC2 | -0.697 | 0.448 | 0.148 | 0.703 | 0.168 | -1.31 | 0.635 (inactive) | 0.22 | -0.222 | -0.0437 (inactive)
2 | C=CCOC(=O)[C@H]1[C@@H]2C(=O)O[C@@H](c3ccccc3)[C@@H](c3ccccc3)N2[C@@H](c2ccc(OCCOC(=O)[C@@H]3C[C@@H]4C(=O)N5CCC[C@H]5C(=O)N4[C@@H]3c3cccc(OCCO)c3)cc2)[C@]12C(=O)Nc1ccccc12 | -0.0865 | 1.05 | -0.786 | -0.423 | 0.107 | -1.41 | -0.0892 (inactive) | -0.737 | -0.421 | -1.65 (inactive)
3 | COc1ccc(CCN2C(=O)[C@@]3(c4ccc([N+](=O)[O-])cc4)CC(=O)N(C4CCCCC4)[C@@H]3c3ccc(CO)cc32)cc1 | 0.315 | -1.26 | -0.331 | 0.199 | 0.306 | -1.65 | -0.937 (inactive) | -0.694 | -0.838 | -0.113 (inactive)
4 | CCOC(=O)C[C@H]1[C@H](OC(=O)c2ccc(C(=O)c3ccccc3)cc2)[C@@H](NC(=O)c2ccc(-c3ccccc3)cc2)c2cc(OCCCO)ccc2N1C(=O)c1ccccc1 | -0.56 | 0.734 | 0.2 | -0.821 | 0.134 | 1 | -0.136 (inactive) | 0.884 | -0.117 | -0.31 (inactive)
5 | C=CCN(Cc1ccccc1)C(=O)C(c1cccs1)N(CCOCCO)C(=O)/C=C\C(=O)O (stereo not given) | 0.902 | 0.345 | 0.849 | 1.62 | 1 | -0.138 | 0.0415 (inactive) | 0.158 | -1.37 | -0.221 (inactive)
6 | O=C1[C@H]2C=C(Br)[C@H](C[C@@H]2c2ccccc2)[C@@]12CO2 | -1.18 | -0.559 | -0.675 | -2.95 | -2.49 | -1.69 | 0.0869 (inactive) | -0.323 | -0.609 | -0.541 (inactive)
7 | O=C1NCC(=O)N2[C@@H]1C[C@@H](C(=O)O)[C@H]2c1cccc(OCCO)c1 | 0.278 | -0.856 | 0.662 | 0.301 | 0.362 | 2.32 | -0.16 (inactive) | 0.529 | -0.514 | -0.229 (inactive)
8 | COCCCN1C(=O)[C@@]2(Cc3ccccc31)c1ccccc1C(=O)N(Cc1ccccc1C(F)(F)F)[C@H]2c1ccc(CO)cc1 | -0.84 | -1.15 | -0.539 | -0.155 | -0.259 | -0.451 | 0.801 (inactive) | 0.799 | 0.148 | -0.356 (inactive)
9 | C=CCN1C(=O)[C@]2(O[C@H](CCO)[C@@H]([Si](C)(C)c3ccc(OC)cc3)[C@@H]2C)c2cc(N3C(=O)c4cccc5cccc3c45)ccc21 | -3.27 | 0.105 | -4.63 | -2.63 | -4.34 | -2.32 | 0.697 (inactive) | -0.955 | -2.28 | -5.26 (inactive)
10 | CCCC=C(CCC)[C@@H](NS(=O)(=O)c1cccs1)c1ccc(C(=O)OC)cc1 | -3.9 | 0.532 | -5.36 | -3.33 | -4.74 | -4.43 | 1.24 (inactive) | -0.819 | -2.8 | 4.56 (inactive)
11 | CCOC(=O)C1=CCC(c2ccc(C)cc2)N(S(=O)(=O)c2ccc(C)cc2)C1 (stereo not given) | -1.25 | -0.825 | -0.743 | -0.537 | -1.37 | 5.35 | -1.08 (inactive) | 0.0194 | -1.82 | 0.697 (inactive)
12 | O=C1OCCC/C=C\[C@H]2OC34C=CCN(Cn5nnc6ccccc65)C(=O)[C@H]3N(CCO)C(=O)[C@@H]4C12 (stereo not given in full) | 0.499 | 1.02 | -0.822 | 0.971 | -0.117 | 0.31 | 0.192 (inactive) | 0.656 | -0.345 | -0.66 (inactive)
13 | CC(=O)N1Cc2ccccc2C[C@@]2(COC(c3ccc(OCCCO)cc3)=N2)C1=O | 1.23 | 1.93 | 2.01 | -2 | 0.151 | 0.933 | 1.59 (inactive) | -0.894 | -0.394 | 0.89 (inactive)
14 | COCCOC(=O)N1C(=O)[C@@]2(c3cc(C#Cc4ccc(OC)cc4)ccc31)[C@H](C(N)=O)[C@H]1C(=O)O[C@H](c3ccccc3)[C@H](c3ccccc3)N1[C@@H]2c1ccccc1OCCO | -1.25 | 1.18 | -1.76 | -2.32 | -3.94 | -1.79 | 2.99 (inactive) | -0.994 | -1.38 | -1.85 (inactive)
15 | C=CC[C@]12N=C(c3ccc(OCCCO)cc3)O[C@H]1c1ccccc1N(Cc1ccccc1)C2=O | -0.739 | -0.082 | -0.957 | -3.44 | -3.83 | -0.433 | 2.12 (inactive) | -0.982 | -2.48 | -1.48 (inactive)
16 | CN(C)C(=O)[C@]1(Cc2ccccc2N=[N+]=[N-])N=C(c2ccc(OCCCO)cc2)O[C@@H]1c1ccccc1 | -0.54 | -0.958 | 0.351 | -1.02 | -2.57 | 0.397 | 0.6 (inactive) | -1.1 | -1.27 | -0.32 (inactive)
17 | C=CC[C@@]1(C(N)=O)N=C(c2ccc(OCCCO)cc2)O[C@@H]1c1ccccc1CN=[N+]=[N-] | 0.0465 | 1.69 | 0.0287 | 0.204 | -0.189 | -2.45 | -0.337 (inactive) | -0.231 | -1.79 | -0.29 (inactive)
18 | COCCOC(=O)N1C(=O)[C@@]2(c3cc(C#CCNC(N)=O)ccc31)[C@H](C(=O)NC[C@H](O)c1ccccc1)[C@H]1C(=O)O[C@H](c3ccccc3)[C@H](c3ccccc3)N1[C@@H]2c1ccccc1OCCO | 1.22 | 0.504 | 0.829 | 0.837 | 0.676 | -0.523 | 0.749 (inactive) | -0.548 | -1.04 | -0.0062 (inactive)
19 | CC(C)C[C@H]1NC(=O)[C@@]23C(=O)N[C@@H](Cc4ccccc4)C2[C@H](C)[C@@]2(C)O[C@H]2C3/C=C/C/C=C\CNC(=O)[C@H](Cc2ccccc2)NC1=O (stereo not given in full) | -0.278 | 0.733 | -1.03 | -0.207 | -0.567 | 0.804 | -0.172 (inactive) | -1.09 | 0.687 | 0.217 (inactive)
20 | CC(C)c1ccc(NN2C(C(O)c3cc(C(F)(F)F)cc(C(F)(F)F)c3)C=CC3C(=O)N(c4ccccc4)C(=O)C32)cc1 (stereo not given) | -2.37 | 0.15 | -3.12 | -3.4 | -4.14 | -2.69 | -0.414 (inactive) | -0.873 | -1.57 | -2.11 (inactive)
21 | COc1cc2c(cc1O)C(C1CC1)N(Cc1cc3c(cc1Br)OCO3)CC2 (stereo not given) | -3.4 | -0.204 | -3.79 | -3.15 | -4.48 | -1.85 | -0.457 (inactive) | -0.472 | -2.08 | -4.06 (inactive)
